Results on 17 compounds are retold here after the antibiotic and cytotoxicity screens of Wong et al. (2023).

About 3,300 (8.5%) of roughly 39,000 compounds were called active. Only a selection was taken, and actives are over-represented in it overall.

This assay has as its system HepG2. The assay is described as follows: cytotoxicity call (relative viability < 0.9). The conditions noted are these: 10 µM.
On to `C=C/C=C/C[C@@H](C)[C@@H](O)[C@H]1C(=O)N[C@@H](CC)C(=O)N(C)CC(=O)N(C)[C@@H](CC(C)C)C(=O)N[C@@H](C(C)C)C(=O)N(C)[C@@H](CC(C)C)C(=O)N[C@@H](C)C(=O)N[C@H](C)C(=O)N(C)[C@@H](CC(C)C)C(=O)N(C)[C@@H](CC(C)C)C(=O)N(C)[C@@H](C(C)C)C(=O)N1C`, for which the cytotoxicity call was “inactive”. The value for `C[C@H](CO)N1C[C@H](C)[C@H](CN(C)C(=O)Nc2ccc(C(F)(F)F)cc2)OCCCC[C@H](C)Oc2ccc(NS(=O)(=O)c3ccc(F)cc3)cc2C1=O` was “inactive”. Next, `Cc1ccc(S(=O)(=O)Nc2ccc3c(c2)C(=O)N([C@@H](C)CO)C[C@@H](C)[C@@H](CN(C)C(=O)Nc2ccc(F)cc2)OCCCC[C@@H](C)O3)cc1`: “inactive”; `C[C@H]1CN([C@@H](C)CO)S(=O)(=O)c2ccc(C#Cc3ccccc3F)cc2O[C@@H]1CN(C)C(=O)Cc1cccnc1`: “inactive”. Next, `COc1ccc(S(=O)(=O)N(C)C[C@H]2OCCCC[C@H](C)Oc3ccc(NC(=O)Nc4ccc(C(F)(F)F)cc4)cc3C(=O)N([C@H](C)CO)C[C@H]2C)cc1`: “inactive”; `O=c1cn[nH]c(Nc2ccccc2)n1`: “inactive”. Turning to `O=C(C[C@H]1C[C@@H]2c3cc(NS(=O)(=O)c4ccc(F)cc4)ccc3O[C@@H]2[C@H](CO)O1)N1CCOCC1`, the cytotoxicity call is “inactive”.

As to `C[C@@H]1CCCCO[C@@H](CN(C)C(=O)Nc2ccc(C(F)(F)F)cc2)[C@@H](C)CN([C@H](C)CO)C(=O)c2cc(NS(=O)(=O)c3ccc(F)cc3)ccc2O1`, the cytotoxicity call is “active”.

For the compound `COc1ccc(S(=O)(=O)N(C)C[C@H]2OCCCC[C@H](C)Oc3ccc(NS(=O)(=O)c4ccc(Cl)cc4)cc3C(=O)N([C@H](C)CO)C[C@H]2C)cc1`, the cytotoxicity call was “active”. In the case of `Cc1ccc(S(=O)(=O)N(C)C[C@@H]2Oc3ccc(NS(=O)(=O)c4ccccc4)cc3C(=O)N([C@H](C)CO)C[C@@H]2C)cc1`, the cytotoxicity call was “inactive”. Next, `COCC#Cc1cnc2c(c1)C(=O)N([C@H](C)CO)C[C@H](C)[C@@H](CN(C)C(=O)c1cnccn1)O2`: “inactive”. The value for `COCC#Cc1ccc([C@@H]2[C@H]3CN(C(=O)c4ccncc4)CC(=O)N3[C@H]2CO)cc1` was “inactive”.

On to `COC1=C(CC=C(C)C)C(=O)c2ccccc2C1=O`, for which the cytotoxicity call was “active”.

As to `N#C[C@H](c1ccccn1)N1CCOCC1`, the cytotoxicity call was “inactive”. Take `C[C@@H]1CCCCO[C@@H](CN(C)C(=O)Nc2ccc(F)cc2)[C@@H](C)CN([C@H](C)CO)C(=O)c2cc(NC(=O)Nc3ccc(C(F)(F)F)cc3)ccc2O1`: the cytotoxicity call was “inactive”.

For `CCCN1C[C@@H](C)[C@@H](OC)CN(C)C(=O)c2cc(NS(=O)(=O)c3cn(C)cn3)ccc2OC[C@H]1C`, the cytotoxicity call was “inactive”. Next, `CCC(=O)N[C@@H]1CC[C@@H](CC(=O)OC)O[C@H]1CO`: “inactive”.
